# Assay outcomes from PubChem BioAssay.
# This is a sample that favours compounds with a hit; in the whole collection about 4.8% have one here.
# SMARCA2 act = SMARCA2 function activation, primary screen; activation, % at 9.1 µM; MG213 cells, MMTV-luciferase reporter, dexamethasone, overnight; 370,000 compounds, 1% hits; AID 652017; in the data active = activation above about 7.8%
# hgDAF-12 ag = activates the H. glycines DAF-12 receptor ligand-binding domain | 370,000 compounds, 1.8% hits | HEK293 GAL4-hgDAF12 UAS-luciferase reporter, agonist luminescence; normalized to butyrate control | activation, % at 6.8 µM;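 active = activation above a cutoff set at the mean of all screened compounds plus 3 SD, cut at about 10% in these data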
# hcDAF-12 act = H. contortus DAF-12 activation, primary screen; activation, % at 6.8 µM; 370,000 compounds, 1.4% hits; HEK293 hcDAF-12 lit1-tk-luc reporter, luminescence; 0% DMSO, 100% Δ7-dafachronic acid; AID 652067;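 active = activation above the mean of all tested compounds plus 3 SD, cut at about 5.5% in these data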
# DAX1 inh-1 = inhibits human nuclear receptor DAX1 | P51843 | inhibition, % at 6.75 µM | HEK293 Gal4-DAX1 luciferase reporter, luminescence | 340,000 compounds, 0.99% hits;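 active = inhibition above the mean over all tested compounds plus 3 SD, cut at about 4.2% in these data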;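 also: inhibition shows as a rise in luminescence from relieved DAX1 repression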
# Target sequence (P51843 207-470 limits assumed): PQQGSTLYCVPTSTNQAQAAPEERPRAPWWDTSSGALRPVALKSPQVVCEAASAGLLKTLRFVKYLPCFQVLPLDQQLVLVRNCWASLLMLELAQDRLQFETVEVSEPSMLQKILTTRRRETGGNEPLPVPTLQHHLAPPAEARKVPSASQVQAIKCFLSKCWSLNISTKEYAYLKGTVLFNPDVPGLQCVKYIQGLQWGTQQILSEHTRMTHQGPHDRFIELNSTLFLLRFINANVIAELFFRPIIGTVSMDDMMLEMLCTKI
# DAX1 inh-2 = inhibitors of DAX1 repression of SF-1 activated StAR promoter; 370,000 compounds, 1.1% hits; inhibition, % at 6.8 µM; HEK293T StAR-luciferase reporter, SF-1/DAX-1 repression relief;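 active = inhibition above the mean over all tested compounds plus 3 SD, cut at about 3.6% in these data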;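 also: higher inhibition means more luminescence from relief of DAX-1 repression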
# ssDAF-12 act = activators of S. stercoralis DAF-12 nuclear receptor. HEK293 ssDAF-12/GRIP1 lit1-tk-luc reporter, luminescence; % of 3 µM dafachronic acid response. activation, % at 6.8 µM. 370,000 compounds, 1% hits. AID 652126;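 active = activation above the mean over all tested compounds plus 3 SD, cut at about 0.9% in these data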
# A number is an active result; 0 = inactive; - = no result given; ! = not active in a repeat.
SMILES,SMARCA2 act,hgDAF-12 ag,hcDAF-12 act,DAX1 inh-1,DAX1 inh-2,ssDAF-12 act
Cc1[nH]nc(SCC(=O)NC(C)c2ccccc2)c1[N+](=O)[O-] (centres undefined),0,0,0,4.3,0,0
O=C(Nc1ccccc1)c1ccccc1OCc1ccc(F)cc1,0,0,0,0,0,0
O=C(Cc1ccccc1[N+](=O)[O-])NCCc1ccc(F)cc1,0,0,0,0,0,5.1
O=C(CCNC(=O)N1CC(=O)Nc2ccccc21)NCc1cccc(Cl)c1,0,0,0,0,4.4,0
CCOC(=O)c1ccc(-n2c(C)nc3ccc(Br)cc3c2=O)cc1,0,0,0,0,0,2.7
Cc1cc(NC(=O)c2c(F)cccc2Cl)n(-c2nc3ccccc3[nH]2)n1,0,0,0,0,0,0
CCN(C(=O)COC(=O)CCOc1ccccc1C)c1c(N)n(Cc2ccccc2)c(=O)[nH]c1=O,0,0,0,0,0,0
Cc1cc(C(=O)COC(=O)CC2Sc3ccccc3NC2=O)c(C)n1-c1cccc(C(F)(F)F)c1 (centres undefined),0,0,0,0,0,1.2
COc1cc(NC(=O)NNC(=O)c2cc3occc3n2C)cc(OC)c1OC,0,0,0,0,0,0
CC(=O)Nc1ccc(C(=O)N/N=C/c2ccccc2OCc2ccccc2)cc1,0,0,0,4.3,0,0
COc1ccc(S(=O)(=O)Cc2ccc(C(=O)NC3CCC(C)CC3)o2)cc1 (centres undefined),0,0,0,0,0,0
Clc1ccccc1CSc1nc2ccncc2[nH]1,0,12,0,0,0,0
c1ccc2c(C[C@@H]3CNCCN3CC3CCCCC3)cccc2c1,0,0,0,0,0,0
CC(=O)Nc1nc(C)c(-c2csc(Nc3ccccn3)n2)s1,0,10!,0,0,0,0
COc1ccc(C2=Nn3c(nnc3-c3ccccn3)SC2)cc1OC,0,0,0,0,0,0
C=CCn1c(C)cc(C(=O)CSc2nc(N)cc(N)n2)c1C,0,0,0,4.6,0,0
Cc1ccc(S(=O)(=O)N(C)Cc2ccc(C(=O)N/N=C/c3ccc(OC(F)F)cc3)cc2)cc1,0,0,0,6.2,0,0
CCN(CC)c1ccc(C(=O)Nc2ccccc2)cc1[N+](=O)[O-],0,12,0,0,0,0
Cc1ccc2c(nc3s/c(=C/c4cccs4)c(=O)n32)c1C,0,0,6.2,0,0,0
Cc1ccc(-c2nc3c(c(=O)c4ccccc4n3C)c(=O)n2-c2ccc(F)cc2)cc1,0,0,5.6,0,0,0
Cc1cc(NC(=O)CSc2nnnn2C2CCCC2)no1,0,0,0,0,0,0
Clc1ccc(OCc2cnc(Cl)s2)cc1,0,0,0,0,0,0
COCCNC(=O)C(c1ccc(C)o1)N(CC1CCCO1)C(=O)Cn1nnc2ccccc21 (centres undefined),0,0,0,0,0,0
CCN(CC)CCNC(=O)CNC(=O)c1nn(-c2ccc(OC)c(OC)c2)c(=O)c2ccccc12,0,0,0,4.9,0,0
O=C(CN1CCN(c2ccccc2O)CC1)NC(=O)NCc1ccco1,0,0,0,0,0,0
SMILES,SMARCA2 act,hgDAF-12 ag,hcDAF-12 act,DAX1 inh-1,DAX1 inh-2,ssDAF-12 act
CC(C)Cn1c2c(c(=O)[nH]c1=O)C(NS(=O)(=O)c1ccc(Cl)cc1)(C(F)(F)F)C(=O)N2 (centres undefined),0,0,0,4.3,0,0
COCCn1c(C)cc(C(=O)COC(=O)c2ccc(Br)o2)c1C,0,0,0,5.4,0,0
Cc1ccc(SCc2cc(=O)[nH]c(Nc3nc(C)c4ccccc4n3)n2)cc1,0,0,6.1,0,0,0
CN1CCc2c(sc3c2C(=O)NC(c2ccco2)N3)C1 (centres undefined),0,0,0,0,0,0
CN1C(=O)c2cc(NC(=O)c3ccc(F)cc3)ccc2OC[C@H]2O[C@H](CC(=O)NC3CCC3)CC[C@H]21,0,0,0,-,0,0
O=C(Nc1ccc2c(c1)CCC2)c1c(F)cccc1Cl,0,0,0,0,0,0
CC(=O)Nc1ccc(NC(=O)CCCc2c[nH]c3ccccc23)cc1,0,0,0,5.0,0,0
CCC1(c2ccccc2)NC(=O)N(CC(=O)Nc2nnc(C3CC3)s2)C1=O (centres undefined),0,0,0,0,0,0
Cc1ccn2c(CN3CCOCC3)c(-c3ccccc3)nc2c1,0,0,0,0,0,0
